From PubChem BioAssay AID939 (National Center for Advancing Translational Sciences (NCATS), 2007)
Results filed as inconclusive are left out.

Experiment: Confirmation Concentration-Response Assay for Agonists of the Thyroid Stimulating Hormone Receptor; note: reference of the scale not given here
Settings: HEK293 TSHR-CNG cells, membrane potential dye, cAMP; measured here: parental HEK293 counter-screen max
Method in brief: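 TSHR+CNG HEK293 cells plated 20–36 h; membrane potential dye + 100 uM RO 20-1724, 60 min RT; cpd 30 min; fluorescence em 590 nm, bottom read. Parental CNG cells counterscreen endogenous targets.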

Row | Compound | max response
1 | Cc1ccc2nc(SCC(=O)O)nc(C)c2c1 | 13%
2 | Cc1ccc(S(=O)(=O)N2CCC(C(=O)NCCCN3CCCCCC3)CC2)cc1 | -4.36%
3 | CC1(C)c2ccccc2N2CC(=O)NC21/C=C/c1ccco1 (stereo not given) | 9.74%
4 | CCOc1ccc(N(CC(=O)Nc2ccc(C)cc2)S(=O)(=O)c2c(C)noc2C)cc1 | 5.32%
5 | Cc1onc(-c2ccccc2)c1C(=O)N1CCCSC1=Nc1ccccc1 | 18.9%
6 | COCCNC(=O)C(c1ccccc1)N(Cc1cccs1)C(=O)Cn1nnc2ccccc21 (stereo not given) | 6.98%
7 | Cc1occc1-c1nnc(SCC(=O)Nc2ccccc2)n1C(C)c1ccccc1 (stereo not given) | -10%
8 | O=c1c2ccccc2ncn1-c1ccc2c(c1)OCCO2 | 6.03%
9 | CCc1ccc(-c2nc(CN3CCC(C(=O)N4CCN(c5ccccc5)CC4)CC3)c(C)o2)cc1 | 12.8%
10 | Cc1cccc(NC(=O)CSc2nnc(-c3ccccc3)n2N)c1C | -2.22%
11 | COc1cc(OC)cc(-c2nnc(SCC(=O)N(C(C)C)C(C)C)o2)c1 | 16.6%
12 | CCOC(=O)c1cnc(-n2nc(C)cc2C)nc1-n1nc(C)cc1C | -6.3%
13 | O=C1C=C(NCc2ccccc2)C2(CCCCC2)O1 | 16.9%
14 | COC(=O)C1=C(C)OC(N)=C(C#N)C1c1c(C)nn(-c2ccccc2)c1Cl (stereo not given) | 6.03%
15 | O=C(C1COc2ccccc2O1)N1CCCC1 (stereo not given) | -1.94%
16 | Cc1ccc(S(=O)(=O)NC(=O)Nn2c(C)nnc2C)cc1 | 1.93%
17 | CCC(C)(C)n1nnnc1CN(Cc1ccco1)Cc1cc2cc3c(cc2[nH]c1=O)OCO3 | -12.1%
18 | COc1cc(/C=N/n2c(SC)nnc(C(C)(C)C)c2=O)ccc1O | -7.99%
19 | COC(=O)C1=C(C)OC(N)=C(C#N)C1C1CCCCC1 (stereo not given) | 16.5%
20 | O=C(CN(Cc1ccc(F)cc1)S(=O)(=O)c1ccccc1)N1CCCCC1 | -6.59%
21 | Cc1nn(-c2ccccc2)c(N2CCCC2)c1/C=N/n1cnc2scc(-c3ccccc3)c2c1=O | 16.6%
22 | CCOC(=O)N1CCC(NC(=O)c2ccc(CNS(=O)(=O)c3ccc(F)cc3)cc2)CC1 | 8.37%
23 | Cc1cc(C)nc(N(C#N)CC(=O)N2CCC(C(N)=O)CC2)n1 | -13.4%
24 | COc1ccc(CNc2nc(SC)n[nH]2)cc1OC | 3.91%
25 | CCOC(=O)CSc1nnc(NC(=O)c2cccc(S(=O)(=O)N3CCCCC3)c2)s1 | -6.14%
26 | Cc1ccc(N(CC(=O)NCc2ccco2)S(=O)(=O)c2ccccc2)cc1 | -6.79%
27 | O=C1c2ccccc2C(=O)N1Cc1nc(-c2ccccc2)no1 | 21.1%
28 | C=CCn1c(COc2ccccc2F)nnc1SCC(=O)N1CC(=O)Nc2ccccc21 | -6.56%
29 | COc1ccc(-c2cc(C(F)(F)F)nc(SCCC(=O)N3CCOCC3)n2)cc1 | 13%
30 | Cn1cccc1Cc1nnc(SCC(N)=O)n1CCc1ccccc1 | 3.14%
